Data from the supplement of paper PMC6555819.

Key:
Assay in all cases: PBM binding z-score (relative to random genomic background probes); higher = stronger binding; sequences stand for … in GC…GCGATTGACAGCGTAGAATGAAGG
[1] = tested on: FXR:RXRa (NR concentration 270 nM, RXRa partner concentration 90 nM)
How it was run: (§1)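 For binding z-scores, the reference was random background probes on custom Agilent 4×180K protein-binding microarrays. These arrays were incubated 1 h with ligand-free nuclear receptor dimers in PBS pH 7.4, 2% milk, 0.02% Triton X-100, 1 mM DTT, 0.2 mg/mL BSA and 0.4 mg/ml salmon testes DNA. Fluorescence was scanned after antibody detection of each partner (one per run) and regression-normalized.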

[2] = tested on: LXRa:RXRa (NR concentration 270 nM, RXRa partner concentration 90 nM)
How it was run: as §1

[3] = tested on: LXRa homodimer (NR concentration 270 nM)
How it was run: as §1

[4] = tested on: LXRb:RXRa (NR concentration 270 nM, RXRa partner concentration 90 nM)
How it was run: as §1

[5] = tested on: LXRb homodimer (NR concentration 270 nM)
How it was run: as §1

[6] = tested on: PPARa:RXRa (NR concentration 270 nM, RXRa partner concentration 90 nM)
How it was run: as §1

[7] = tested on: PPARg:RXRa (NR concentration 180 nM, RXRa partner concentration 90 nM)
How it was run: as §1

[8] = tested on: PPARg:RXRa 270nM:90nM, anti-RXR (NR concentration 270 nM, RXRa partner concentration 90 nM)
How it was run: as §1

[9] = tested on: PPARg:RXRa 30nM:10nM, anti-RXR (NR concentration 30 nM, RXRa partner concentration 10 nM)
How it was run: as §1

[10] = tested on: PPARg:RXRa 90nM:30nM, anti-RXR (NR concentration 90 nM, RXRa partner concentration 30 nM)
How it was run: as §1

[11] = tested on: PPARg:RXRa DBDmut IVT, anti-RXR (DBD mutation: RXRa K156A/R161A, NR concentration 270 nM, RXRa partner concentration 90 nM)
How it was run: as §1

[12] = tested on: PPARg:RXRa IVT, anti-PPARg (NR concentration 270 nM, RXRa partner concentration 90 nM)
How it was run: as §1

[13] = tested on: PPARg DBDmut:RXRa IVT, anti-PPARg (DBD mutation: PPARg1 K132A/R137A, NR concentration 270 nM, RXRa partner concentration 90 nM)
How it was run: as §1

[14] = tested on: PPARg DBDmut IVT, anti-PPARg (DBD mutation: PPARg1 K132A/R137A, NR concentration 270 nM)
How it was run: as §1

[15] = tested on: PPARg homodimer (NR concentration 180 nM)
How it was run: as §1

[16] = tested on: PXR:RXRa (NR concentration 270 nM, RXRa partner concentration 90 nM)
How it was run: as §1

[17] = tested on: PXR homodimer (NR concentration 270 nM)
How it was run: as §1

[18] = tested on: RARa:RXR (NR concentration 270 nM, RXRa partner concentration 90 nM)
How it was run: as §1

[19] = tested on: RARa homodimer (NR concentration 270 nM)
How it was run: as §1

[20] = tested on: RARb:RXRa (NR concentration 270 nM, RXRa partner concentration 90 nM)
How it was run: as §1

Sequence	PBM binding z-score [1]	PBM binding z-score [2]	PBM binding z-score [3]	PBM binding z-score [4]	PBM binding z-score [5]	PBM binding z-score [6]	PBM binding z-score [7]	PBM binding z-score [8]	PBM binding z-score [9]	PBM binding z-score [10]	PBM binding z-score [11]	PBM binding z-score [12]	PBM binding z-score [13]	PBM binding z-score [14]	PBM binding z-score [15]	PBM binding z-score [16]	PBM binding z-score [17]	PBM binding z-score [18]	PBM binding z-score [19]	PBM binding z-score [20]
ACTAATAGTTGAGACGAGGGCAACCGATAGGTTG	0.996	0.527	-0.147	0.288	0.0115	0.669	0.841	-0.0729	0.0984	0.103	-0.206	0.29	-0.296	0.434	-0.0381	2.33	0.121	1.08	-0.0731	1.34
TTACCAAGGTGAAGGGTCGTTGATGCACGCCTTG	1.88	1.13	-0.449	1.03	-0.693	3.65	6.01	6.42	4.63	6.33	1.59	4	0.187	-0.561	0.981	1.57	-0.419	2.72	-0.291	2.08
CCTACTGGGCTAAAGGTCATTGATTCCAATGCTC	4.68	4.85	4.14	4.48	0.6	6.09	11.2	9.38	9.13	10.4	4.37	6.31	-0.17	-0.112	4.02	4.97	1.35	5.44	0.872	4.26
TCTGCTAGGTCAGTTGGTCCGCTAACGAGCTGCC	0.769	0.595	-0.724	0.186	0.781	0.869	-0.334	1.28	1.13	0.949	2.64	2.46	0.84	0.95	-0.535	-0.0468	-0.863	-0.00908	-1.31	3.12
AGACTGAGGTTAAGATCAGGGAAACAGAATACAT	2.11	1.75	-0.133	1.6	-0.417	2.92	1.21	1.18	0.748	0.879	0.0393	0.554	-0.0816	-0.0692	0.531	0.903	0.258	1.84	-0.0293	1.7
ATCTCTAGGTAAAGATACTTCAGTGAATGCAAAT	0.262	0.149	0.0511	0.403	0.44	0.361	0.884	0.723	0.521	0.608	1.8	1.32	1.1	1.13	0.534	0.635	0.252	0.522	0.591	-0.033
CGAACTGGGTCATTGACAGGACAGTGAATAGTAA	3.16	1.97	0.288	1.86	-0.438	4.39	6.77	5.84	2.72	5.44	7.7	7.88	1.06	1.35	0.71	1.41	0.347	2.18	0.276	2.92
ATCTCTAGGTAACAAGTTCAGTGATAGAGAGGAC	0.623	0.613	0.594	0.524	1.01	1.34	1.67	1.87	1.19	1.53	3.07	2.7	1.93	1.91	1.18	1.7	1.97	0.777	1.13	1.69
TCGAGTAGGTTACCACTGGGGCATTCAGCTTTCT	-0.222	0.889	-0.872	0.314	-0.76	1.04	0.354	1.12	0.971	0.965	3.33	3.37	0.26	0.143	-0.498	-0.159	-1.14	0.0985	-0.786	0.833
CGAACAAGGGCATGAGTTGATAGCAAATGCCGAT	-0.0162	0.00346	-0.221	-0.134	-0.495	0.425	0.963	0.765	0.259	0.196	1.66	0.813	-0.522	-0.153	0.0917	-0.0332	-0.184	-0.0493	0.0122	2.02
CATATTAGTTGACCATAAGGGCAACCGAAGCTCG	1.05	0.784	0.591	0.601	0.928	0.55	0.779	0.866	0.713	0.78	0.59	1.02	1.7	1.43	1.42	0.825	0.678	1.19	1.93	1.8
CGTCCAAGGTTATAGGAGGTCAGTGAAGACAGAT	3.51	7.81	5.37	6.47	0.402	3.39	1.35	1.77	0.207	0.943	1.11	2.3	0.293	0.256	3.21	5.24	1.46	3.66	0.744	3.48
CAAACTAGGTCAAGATGTCAAAGTCCGCTTCCCG	3.9	3.18	0.475	2.4	0.306	4.98	8.33	7.27	4.86	7.04	8.4	8.48	2.81	1.01	2.29	1.86	-0.0603	3.02	0.666	4.12
AATACAGGGTCACTAGGCCGGAGTAGGTACGAAT	5.72	5.1	0.78	3.77	1.05	5.36	6.6	6.03	2.5	4.78	3.1	5.05	0.885	0.938	1.34	2.98	0.306	3.81	-0.208	3.97
TCATGTAGGTAAAGGTGAAAGTCGAACGATATGA	1.05	1.11	-0.13	1.23	-0.337	3.46	4.4	4.72	4.32	4.81	4.4	4.97	1.57	1.56	0.969	0.939	0.207	1.53	0.733	2.05
CCTACTGGGCCATTCATAGGTCATTGATCATATG	0.867	2.17	3.55	2	-0.0981	2.64	1.49	1.93	0.277	1.06	4.46	3.82	0.954	-0.204	1.33	1.8	0.411	2.11	0.376	1.88
GCTGCTAGGCCAGGTTGGTCAGCTAACGGGTACG	-1	-1.03	-0.776	-1.31	-1.37	-1.27	-0.607	-1.01	-1.22	-1.17	-0.104	-0.575	-1.57	-1.24	-1.2	-1.06	-0.918	-0.979	-0.954	0.166
TTACCAAGGTGAAGGTCGTAGATCCCTCTGTAGA	0.719	0.647	-0.474	0.573	-0.742	2.43	3.49	3.86	2.16	3.43	1.02	3.32	-0.72	-0.483	-0.867	0.858	-0.255	1.4	-0.36	2.01
AGTACAGGGTCATCGTAGGCCAGAGTACGCACAG	7.3	5.7	0.868	4.07	1.05	5.87	6.41	5.7	2.18	4.41	1.41	3.74	2.14	0.916	3.28	4.88	0.894	5.21	0.349	4.46
